{"source": "PubChem BioAssay AID1159580", "about": "(chemical genetic matrix, 2015)", "experiment": "chemical genetic growth profiling, strain panel (AID 1159580);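 also: tested at 20 µM; growth read once vehicle control cultures reached saturation at 30 °C; 1 = growth at the plate median or of vehicle wells; lower values mean less growth of the strain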", "settings": "growth OD", "note": "The whole screen tested about 5,500 compounds, of which about 2,000 (36%) were called active. Not shown: some 18% with an inconclusive outcome. The list shows a part of the results. Values without a mark were called inactive. Rule as the data show it: active = normalized growth mostly below about 0.91 (no sharp cut-off); inconclusive = no clear call, values can overlap the other calls; inactive = mostly above about 0.92."}
{"smiles": "CCC(=O)OCC(=O)C1(OC(=O)CC)C(C)CC2C3CCC4=CC(=O)C=CC4(C)C3(Cl)C(O)CC21C", "note": "(configuration not stated)", "values": [{"measurement": "normalized growth", "setting": "S. cerevisiae deletion strains, locus YJR043C, strain POL32, hits give low values", "value": 1.03}, {"measurement": "normalized growth", "setting": "S. cerevisiae deletion strains, locus YJR066W, strain TOR1, hits give low values", "value": 0.995}, {"measurement": "normalized growth", "setting": "S. cerevisiae deletion strains, locus YKL009W, strain mrt4, hits give low values", "value": 1}, {"measurement": "normalized growth", "setting": "S. cerevisiae deletion strains, locus YKL068W, hits give low values", "value": 0.989}, {"measurement": "normalized growth", "setting": "S. cerevisiae deletion strains, locus YKL085W, strain MDH1 (second series), hits give low values", "value": 0.997}, {"measurement": "normalized growth", "setting": "S. cerevisiae deletion strains, locus YKL085W, strain MDH1, hits give low values", "value": 0.997}, {"measurement": "normalized growth", "setting": "S. cerevisiae deletion strains, locus YKL160W, strain elf1, hits give low values", "value": 0.964}, {"measurement": "normalized growth", "setting": "S. cerevisiae deletion strains, locus YKR001C, strain vps1, hits give low values", "value": 0.992}, {"measurement": "normalized growth", "setting": "S. cerevisiae deletion strains, locus YKR026C, strain gcn3, hits give low values", "value": 0.983}, {"measurement": "normalized growth", "setting": "S. cerevisiae deletion strains, locus YKR091W, strain srl3, hits give low values", "value": 0.983}, {"measurement": "normalized growth", "setting": "S. cerevisiae deletion strains, locus YLL001W, strain dnm1, hits give low values", "value": 0.927}, {"measurement": "normalized growth", "setting": "S. cerevisiae deletion strains, locus YLL026W, hits give low values", "value": 0.989}, {"measurement": "normalized growth", "setting": "S. cerevisiae deletion strains, locus YLL041C, strain sdh2, hits give low values", "value": 0.977}, {"measurement": "normalized growth", "setting": "S. cerevisiae deletion strains, locus YLR027C, strain aat2, hits give low values", "value": 0.962}, {"measurement": "normalized growth", "setting": "S. cerevisiae deletion strains, locus YLR039C, strain RIC1, hits give low values", "value": 1.02}, {"measurement": "normalized growth", "setting": "S. cerevisiae deletion strains, locus YLR058C, strain SHM2, hits give low values", "value": 1.02}, {"measurement": "normalized growth", "setting": "S. cerevisiae deletion strains, locus YLR102C, strain apc9, hits give low values", "value": 0.994}, {"measurement": "normalized growth", "setting": "S. cerevisiae deletion strains, locus YLR113W, strain HOG1, hits give low values", "value": 1.07}, {"measurement": "normalized growth", "setting": "S. cerevisiae deletion strains, locus YLR221C, strain rsa3, hits give low values", "value": 1.01}, {"measurement": "normalized growth", "setting": "S. cerevisiae deletion strains, locus YLR258W, strain gsy2, hits give low values", "value": 0.993}, {"measurement": "normalized growth", "setting": "S. cerevisiae deletion strains, locus YLR262C, strain YPT6 (second series), hits give low values", "value": 0.915}, {"measurement": "normalized growth", "setting": "S. cerevisiae deletion strains, locus YLR262C, strain YPT6, hits give low values", "value": 1.07}, {"measurement": "normalized growth", "setting": "S. cerevisiae deletion strains, locus YLR268W, strain sec22, hits give low values", "value": 0.985}, {"measurement": "normalized growth", "setting": "S. cerevisiae deletion strains, locus YLR320W, strain mms22, hits give low values", "value": 0.983}, {"measurement": "normalized growth", "setting": "S. cerevisiae deletion strains, locus YLR330W, strain CHS5, hits give low values", "value": 1.02}, {"measurement": "normalized growth", "setting": "S. cerevisiae deletion strains, locus YLR342W, strain FKS1 (second series), hits give low values", "value": 1.05}, {"measurement": "normalized growth", "setting": "S. cerevisiae deletion strains, locus YLR342W, strain FKS1, hits give low values", "value": 0.977}, {"measurement": "normalized growth", "setting": "S. cerevisiae deletion strains, locus YLR357W, strain rsc2, hits give low values", "value": 1.03}, {"measurement": "normalized growth", "setting": "S. cerevisiae deletion strains, locus YLR370C, strain arc18, hits give low values", "value": 0.963}, {"measurement": "normalized growth", "setting": "S. cerevisiae deletion strains, locus YLR371W, strain rom2, hits give low values", "value": 0.992}, {"measurement": "normalized growth", "setting": "S. cerevisiae deletion strains, locus YLR384C, strain iki3, hits give low values", "value": 0.958}, {"measurement": "normalized growth", "setting": "S. cerevisiae deletion strains, locus YLR418C, strain cdc73, hits give low values", "value": 0.984}, {"measurement": "normalized growth", "setting": "S. cerevisiae deletion strains, locus YML016C, strain PPZ1, hits give low values", "value": 1.02}, {"measurement": "normalized growth", "setting": "S. cerevisiae deletion strains, locus YML032C, strain rad52, hits give low values", "value": 0.994}, {"measurement": "normalized growth", "setting": "S. cerevisiae deletion strains, locus YML120C, strain ndi1, hits give low values", "value": 0.958}, {"measurement": "normalized growth", "setting": "S. cerevisiae deletion strains, locus YML124C, strain tub3, hits give low values", "value": 0.985}, {"measurement": "normalized growth", "setting": "S. cerevisiae deletion strains, locus YMR058W, strain fet3, hits give low values", "value": 0.986}, {"measurement": "normalized growth", "setting": "S. cerevisiae deletion strains, locus YMR078C, strain ctf18, hits give low values", "value": 0.992}, {"measurement": "normalized growth", "setting": "S. cerevisiae deletion strains, locus YMR125W, strain sto1, hits give low values", "value": 0.988}, {"measurement": "normalized growth", "setting": "S. cerevisiae deletion strains, locus YMR129W, hits give low values", "value": 0.976}, {"measurement": "normalized growth", "setting": "S. cerevisiae deletion strains, locus YMR205C, strain PFK2, hits give low values", "value": 0.965}, {"measurement": "normalized growth", "setting": "S. cerevisiae deletion strains, locus YMR223W, strain ubp8, hits give low values", "value": 1}, {"measurement": "normalized growth", "setting": "S. cerevisiae deletion strains, locus YMR231W, strain pep5, hits give low values", "value": 0.971}, {"measurement": "normalized growth", "setting": "S. cerevisiae deletion strains, locus YMR307W, strain GAS1, hits give low values", "value": 1.09}, {"measurement": "normalized growth", "setting": "S. cerevisiae deletion strains, locus YNL067W, strain RPL9B, hits give low values", "value": 0.996}, {"measurement": "normalized growth", "setting": "S. cerevisiae deletion strains, locus YNL071W, strain lat1, hits give low values", "value": 0.989}, {"measurement": "normalized growth", "setting": "S. cerevisiae deletion strains, locus YNL183C, strain NPR1, hits give low values", "value": 0.983}, {"measurement": "normalized growth", "setting": "S. cerevisiae deletion strains, locus YNL209W, strain ssb2, hits give low values", "value": 0.997}, {"measurement": "normalized growth", "setting": "S. cerevisiae deletion strains, locus YNL233W, strain BNI4, hits give low values", "value": 1}, {"measurement": "normalized growth", "setting": "S. cerevisiae deletion strains, locus YNL248C, strain rpa49, hits give low values", "value": 0.973}, {"measurement": "normalized growth", "setting": "S. cerevisiae deletion strains, locus YNL250W, strain rad50, hits give low values", "value": 1}, {"measurement": "normalized growth", "setting": "S. cerevisiae deletion strains, locus YNL271C, strain bni1, hits give low values", "value": 0.988}, {"measurement": "normalized growth", "setting": "S. cerevisiae deletion strains, locus YNL298W, strain CLA4, hits give low values", "value": 0.991}, {"measurement": "normalized growth", "setting": "S. cerevisiae deletion strains, locus YNL307C, strain MCK1, hits give low values", "value": 0.981}, {"measurement": "normalized growth", "setting": "S. cerevisiae deletion strains, locus YNL322C, strain KRE1 (second series), hits give low values", "value": 0.971}, {"measurement": "normalized growth", "setting": "S. cerevisiae deletion strains, locus YNR049C, strain mso1, hits give low values", "value": 0.982}, {"measurement": "normalized growth", "setting": "S. cerevisiae deletion strains, locus YNR052C, strain pop2, hits give low values", "value": 0.994}, {"measurement": "normalized growth", "setting": "S. cerevisiae deletion strains, locus YOL012C, strain htz1", "value": 1.1}, {"measurement": "normalized growth", "setting": "S. cerevisiae deletion strains, locus YOL147C, strain pex11, hits give low values", "value": 0.986}, {"measurement": "normalized growth", "setting": "S. cerevisiae deletion strains, locus YOR001W, strain rrp6, hits give low values", "value": 0.952}, {"measurement": "normalized growth", "setting": "S. cerevisiae deletion strains, locus YOR061W, strain CKA2, hits give low values", "value": 1.02}, {"measurement": "normalized growth", "setting": "S. cerevisiae deletion strains, locus YOR069W, strain VPS5, hits give low values", "value": 1.01}, {"measurement": "normalized growth", "setting": "S. cerevisiae deletion strains, locus YOR070C, strain gyp1, hits give low values", "value": 0.996}, {"measurement": "normalized growth", "setting": "S. cerevisiae deletion strains, locus YOR080W, strain dia2, hits give low values", "value": 0.954}, {"measurement": "normalized growth", "setting": "S. cerevisiae deletion strains, locus YOR083W, strain WHI5, hits give low values", "value": 0.946}, {"measurement": "normalized growth", "setting": "S. cerevisiae deletion strains, locus YOR106W, strain vam3, hits give low values", "value": 0.931}, {"measurement": "normalized growth", "setting": "S. cerevisiae deletion strains, locus YOR136W, strain idh2, hits give low values", "value": 0.979}, {"measurement": "normalized growth", "setting": "S. cerevisiae deletion strains, locus YOR144C, strain elg1, hits give low values", "value": 0.991}, {"measurement": "normalized growth", "setting": "S. cerevisiae deletion strains, locus YOR184W, strain ser1, hits give low values", "value": 0.986}, {"measurement": "normalized growth", "setting": "S. cerevisiae deletion strains, locus YOR231W, strain MKK1, hits give low values", "value": 1.05}, {"measurement": "normalized growth", "setting": "S. cerevisiae deletion strains, locus YOR265W, strain rbl2, hits give low values", "value": 0.985}, {"measurement": "normalized growth", "setting": "S. cerevisiae deletion strains, locus YOR270C, strain vph1, hits give low values", "value": "0.757 (active)"}, {"measurement": "normalized growth", "setting": "S. cerevisiae deletion strains, locus YOR290C, strain snf2, hits give low values", "value": 1}, {"measurement": "normalized growth", "setting": "S. cerevisiae deletion strains, locus YOR316C, strain cot1, hits give low values", "value": 0.991}, {"measurement": "normalized growth", "setting": "S. cerevisiae deletion strains, locus YPL051W, strain arl3, hits give low values", "value": 0.986}, {"measurement": "normalized growth", "setting": "S. cerevisiae deletion strains, locus YPL055C, strain LGE1, hits give low values", "value": 1.01}, {"measurement": "normalized growth", "setting": "S. cerevisiae deletion strains, locus YPL078C, strain atp4, hits give low values", "value": 0.921}, {"measurement": "normalized growth", "setting": "S. cerevisiae deletion strains, locus YPL106C, strain sse1, hits give low values", "value": 1.06}, {"measurement": "normalized growth", "setting": "S. cerevisiae deletion strains, locus YPL240C, strain hsp82, hits give low values", "value": 0.976}, {"measurement": "normalized growth", "setting": "S. cerevisiae deletion strains, locus YPL241C, strain CIN2, hits give low values", "value": 1.02}, {"measurement": "normalized growth", "setting": "S. cerevisiae deletion strains, locus YPL256C, strain CLN2, hits give low values", "value": 1.05}, {"measurement": "normalized growth", "setting": "S. cerevisiae deletion strains, locus YPR119W, strain clb2, hits give low values", "value": 0.988}, {"measurement": "normalized growth", "setting": "S. cerevisiae deletion strains, locus YPR141C, strain kar3, hits give low values", "value": 0.988}, {"measurement": "normalized growth", "setting": "S. cerevisiae deletion strains, locus YPR163C, strain tif3, hits give low values", "value": 0.995}, {"measurement": "normalized growth", "setting": "S. cerevisiae deletion strains, locus YPR167C, strain met16, hits give low values", "value": 0.993}, {"measurement": "normalized growth", "setting": "S. cerevisiae deletion strains, strain wtn01, hits give low values", "value": 0.977}, {"measurement": "normalized growth", "setting": "S. cerevisiae strains, strain wild type, hits give low values", "value": 1.02}]}
